Screening results: PubChem BioAssay, Broad Institute
A selection follows.
aSyn UTR act: Activators via SNCA 5'UTR binding, MLPCN. AID 1814, 2009. activity score, % (tested at 7.5 µM), hits read low. hit rate 7.1% among 300,000. alpha-synuclein 5'UTR reporter, activators screen; in the data active = activity score below about -60%
Large screens that a line does not name were inactive.

N#C/C(=C\c1ccccc1O)C(=O)Nc1cccnc1	aSyn UTR act -107
O=C(NC(c1ccccc1)c1cc(Cl)c2cccnc2c1O)c1cccnc1 (stereo not given)	none
Cc1ccccc1Cn1cc(NC(=O)c2cc(-c3ccco3)on2)cn1	aSyn UTR act -76
O=C(CCl)Nc1ccc(N2CCCCCC2)cc1	aSyn UTR act -71.9
COc1ccc2c(c1)CCC/C2=N\NC(=O)c1ccoc1C	aSyn UTR act -69.7
COc1ccc2oc(=O)c(-c3nc4ccccc4o3)cc2c1	aSyn UTR act -184
O=C(Nc1ccc(O)cc1)c1ccc(C(=O)c2ccccc2)o1	aSyn UTR act -120
Cc1c(CC(=O)NC(C)C)c(=O)oc2cc3c(cc12)CCC(C)(C)O3	aSyn UTR act -78
Cc1cccc(-c2cccc(NC(=O)C3CCCN(C(=O)c4csc(C)n4)C3)c2)c1 (stereo not given)	aSyn UTR act -70.3
C(=N\N=C\c1ccccc1)/c1ccccc1	aSyn UTR act -96
CCCc1cc2c(=O)c(-c3ccccn3)coc2cc1OC	aSyn UTR act -157.6
CCOc1ccc(-c2cc(CCCC(=O)Nc3cc(OC)ccc3OC)no2)cc1	none
CC1CCCN(c2nc3ccsc3c(=O)s2)C1 (stereo not given)	aSyn UTR act -148
Clc1ccc(Cn2nc(-c3ccccc3)nc2-c2ccccc2)cc1	aSyn UTR act -114.2
CCOC(=O)c1c(C)[nH]c(N=Nc2cccc(OC)c2)c1C	aSyn UTR act -208
COc1ccc(C(=O)c2cc([N+](=O)[O-])ccc2N2CCOCC2)cc1	none
CCOc1ccc(OCc2ccc(C(=O)Nc3cccnc3)o2)cc1	aSyn UTR act -81
COC(=O)c1ccc(/C=N/Nc2nc3ccccc3[nH]2)cc1	aSyn UTR act -176
Oc1cccc(Nc2ncnc3c2oc2ccccc23)c1	aSyn UTR act -134.5
COc1cccc(NC(=O)c2ccc(C(=O)c3ccccc3)o2)c1	aSyn UTR act -147
Cc1ccccc1C(=O)NCC(=O)c1ccccc1	aSyn UTR act -135
Cc1ccc(N=C2NC(=O)/C(=C\c3cccs3)S2)cc1C	aSyn UTR act -85.2
N#Cc1cccc(NC(=O)CSc2ccc3c4c(cccc24)C(=O)c2ccccc2-3)c1	aSyn UTR act -154
CCN1CCN(/C=N/c2nc(C)cs2)CC1	aSyn UTR act -83
Cc1ccc(-c2cc(C(=O)Nc3cc(C)ccc3O)no2)cc1	aSyn UTR act -183
Cc1ccc(NC(=O)C2OCCc3ccccc32)cc1C (stereo not given)	aSyn UTR act -62
Cc1ccc(C(=O)Nc2cnc3ccccc3c2)cc1	none
CC1(C(=O)OCC(=O)Nc2ccc3ccccc3c2)CC1(Cl)Cl (stereo not given)	aSyn UTR act -78
NC(=O)c1ccccc1NC(=O)COc1ccc2c(c1)OCO2	aSyn UTR act -87
COc1cccc(NC(=O)c2ccc(NC(=O)C(C)C)cc2)c1	aSyn UTR act -114.6
COc1ccc(/C=C/C(=O)OCC(=O)c2ccc3c(c2)NC(=O)CO3)c(OC)c1	none
CCc1ccc(Nc2ncc3c(n2)CC(C)(C)CC3=O)cc1	aSyn UTR act -141
CO/N=C/c1ccc(Oc2ccc(C)cc2)c([N+](=O)[O-])c1	aSyn UTR act -90
O=C(/C=C/c1ccccc1Cl)NCc1ccco1	aSyn UTR act -120
Cn1c(=O)oc2cc(S(=O)(=O)CCC(=O)Nc3ccccc3)ccc21	aSyn UTR act -64
O=C(CC(Nc1ccc(F)cc1)C(=O)O)c1ccccc1 (stereo not given)	aSyn UTR act -171
c1ccc2c(c1)oc1c(Nc3ccc(CN4CCOCC4)cc3)ncnc12	aSyn UTR act -101.7
COc1ccc(C(=O)CN2C(=O)NC3(CCCCCC3)C2=O)cc1	aSyn UTR act -90
COc1ccsc1NC(=O)OCc1ccc(Cl)cc1	aSyn UTR act -69.0
NS(=O)(=O)c1cccc(NC(=O)/C=C/c2cccs2)c1	aSyn UTR act -101.2
CCc1nnc(NC(=O)/C=C/c2cccs2)s1	aSyn UTR act -160.3
CC(=O)c1ccc(NC(=S)N2CCCC(CO)C2)cc1 (stereo not given)	aSyn UTR act -82
Cc1cccc(Oc2coc3cc(OC(=O)c4cncc(Br)c4)ccc3c2=O)c1	aSyn UTR act -73
COC(=O)c1ccc(Sc2ccc(C)cc2)c(N)c1	aSyn UTR act -141
COc1ccccc1OCC(=O)N/N=C/c1c(O)ccc2ccccc12	none
CC1(C)CC(NC(=O)c2cc(COc3cccc(C(F)(F)F)c3)on2)CCO1 (stereo not given)	aSyn UTR act -93
COc1cccc(-c2cc(C(=O)N3CCCc4ccccc43)no2)c1	aSyn UTR act -126
O=C(O)c1cccc(S(=O)(=O)Nc2ccccc2C(=O)NCCc2ccccc2)c1	aSyn UTR act -63.6
COc1ccc(/C(C)=N/Nc2ncc(Cl)cc2Cl)c(O)c1	aSyn UTR act -92.0
Cc1cc(C(=O)NC2CCCCC2)c(C)n1-c1ccc(F)cc1	aSyn UTR act -174
COc1ccc(/C=C2/SC(=S)N(CC(=O)O)C2=O)cc1OCc1ccc(Cl)cc1	aSyn UTR act -132
CCC(=O)Nc1ccc(-c2ccc(N3CCN(C)CC3)nn2)cc1	aSyn UTR act -73
O=C(NCCc1cccc(Cl)c1)c1cccnc1	aSyn UTR act -84.2
CCN(C(=O)c1cc2c(=O)[nH]c3ccc(C)cc3c2s1)c1cccc(C)c1	aSyn UTR act -217.3
CC(C)c1ccc(Nc2ncccc2C(=O)O)cc1	aSyn UTR act -101
CCOC(=O)Nc1nnc(-c2cccc(OC)c2)s1	aSyn UTR act -83
Cc1nc(N2CCN(C(=O)c3ccco3)CC2)c2oc3ccccc3c2n1	aSyn UTR act -88.8
O=[N+]([O-])c1ccc2nc(N3CCCC3)sc2c1	aSyn UTR act -121
O=C(NCCn1ccc2ccccc21)c1ccc2c(c1)OCO2	aSyn UTR act -108
O=C(N=C1N=C2C=CC=CN2Cc2ccccc21)c1ccc(S(=O)(=O)N2CCOCC2)cc1	aSyn UTR act -143.1
O=C(Nc1cccc(S(=O)(=O)N2CCCCCC2)c1)c1ccc2ccccc2n1	aSyn UTR act -89.0
Cc1c(C(=O)N/N=C/c2ccc(Cl)cc2)[nH]c2ccc(Cl)cc12	aSyn UTR act -122
Cc1ccc(-c2nn(-c3ccccc3)cc2CSC(=N)N)cc1	none
CCCC(=O)NC(c1ccccc1OC)c1ccc2cccnc2c1O (stereo not given)	none
COc1ccc(-c2cc3ccccc3oc2=O)cc1NC(=O)c1ccc(Br)o1	aSyn UTR act -94
O=C(Nc1ccc(N2CCN(C(=O)c3ccc(Cl)cc3)CC2)cc1)c1ccc([N+](=O)[O-])o1	none
CC1(C)CCc2cc(-c3ccn(S(=O)(=O)c4ccccc4Cl)n3)ccc2O1	aSyn UTR act -84
COc1cc(/C=C(/C(=O)c2cccs2)c2nc3ccccc3[nH]2)cc(OC)c1O	aSyn UTR act -224
Clc1ccc(-c2nc3ccccn3c2CN2CCCCC2)cc1	aSyn UTR act -101
CC(C)c1ccc(-n2c(-c3ccccc3)c[n+]3c2CCc2ccccc2-3)cc1	none
O=C(O)CCSc1ncnc2sc(-c3ccccc3)cc12	none
CCCCN(C)C(=O)c1cc2cc3cc(OC)ccc3nc2o1	aSyn UTR act -121.1
CC(C)(C)c1ccc(C(=O)Nc2cccc(-n3cnnn3)c2)cc1	aSyn UTR act -85
CCCC1CCC(c2nc(-c3cccnc3)no2)CC1 (stereo not given)	aSyn UTR act -166
O=[N+]([O-])c1cccc(-c2csc(Nc3ccccc3)n2)c1	aSyn UTR act -299
c1ccc2c(c1)CCN(c1nc3cc4c(cc3s1)OCO4)C2	aSyn UTR act -122
